Source: PubChem BioAssay (NCATS)
Inconclusive results are not listed. Activity calls are given as the source filed them. Calls come from the whole dose curve; as a rule, active = well fitted cell-killing curve with a large enough effect; inconclusive = small, poorly fitted or top-dose-only effect, or effect the other way; inactive = flat fitted curve, though single readings scatter.

What was measured:
Experiment in all cases: Primary qHTS to identify gynecologic anti-cancer compounds using libraries of approved drugs and bioactive compounds (AID 1345084); note: nearly all actives have a fitted effect of over 55% in size
C33A = conditions: Gynecologic cancer cell panel viability, ATPlite luminescence, 48 h; series mostly up to 57.5 µM
How it was run: (§1)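 48 h compound exposure at 37 C, 5% CO2; five-point qHTS. ATPlite luminescence readout of cell ATP.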

CASKI = conditions: Gynecologic cancer cell panel viability, ATPlite luminescence, 48 h; series mostly up to 57.5 µM
How it was run: as §1

Es-2 = conditions: Gynecologic cancer cell panel viability, ATPlite luminescence, 48 h; series mostly up to 57.5 µM
How it was run: as §1

HeLa = conditions: Gynecologic cancer cell panel viability, ATPlite luminescence, 48 h; series mostly up to 57.5 µM
How it was run: as §1

Hek293T = conditions: Gynecologic cancer cell panel viability, ATPlite luminescence, 48 h, control line for the selectivity index; series mostly up to 57.5 µM
How it was run: as §1

JEG-3 = conditions: Gynecologic cancer cell panel viability, ATPlite luminescence, 48 h; series mostly up to 57.5 µM
How it was run: as §1

OV90 = conditions: Gynecologic cancer cell panel viability, ATPlite luminescence, 48 h; series mostly up to 57.5 µM
How it was run: as §1

PA-1 = conditions: Gynecologic cancer cell panel viability, ATPlite luminescence, 48 h; series mostly up to 57.5 µM
How it was run: as §1

SKOV3 = conditions: Gynecologic cancer cell panel viability, ATPlite luminescence, 48 h; series mostly up to 57.5 µM
How it was run: as §1

Tov-21-G = conditions: Gynecologic cancer cell panel viability, ATPlite luminescence, 48 h; series mostly up to 57.5 µM
How it was run: as §1

Tov112D = conditions: Gynecologic cancer cell panel viability, ATPlite luminescence, 48 h; series mostly up to 57.5 µM
How it was run: as §1

CAOV3 = conditions: Gynecologic cancer cell panel viability, ATPlite luminescence, 48 h; series mostly up to 57.5 µM
How it was run: as §1
% is set by controls: 0 for no effect and ±100 for the full control effect; potency is the fitted concentration of half-maximal effect.

Cc1cc(C)c(-n2cc(C)c3c(Cl)nc(C)nc32)c(C)c1
inactive: Potency (C33A) | Potency (CASKI) | Potency (Es-2) | Potency (HeLa) | Potency (Hek293T) | Potency (JEG-3) | Potency (OV90) | Potency (PA-1) | Potency (SKOV3) | Potency (Tov-21-G) | Potency (Tov112D)

CC(C)[C@@H](c1ccc(C(F)(F)F)cc1CN(Cc1cc(C(F)(F)F)cc(C(F)(F)F)c1)c1nnn(C)n1)N1CCC(C(=O)O)CC1
inactive: Potency (C33A) | Potency (CASKI) | Potency (Es-2) | Potency (HeLa) | Potency (Hek293T) | Potency (JEG-3) | Potency (OV90) | Potency (PA-1) | Potency (SKOV3) | Potency (Tov-21-G) | Potency (Tov112D)

CC1CCC(=O)CC(SCC(O)C(=O)O)CCC(=O)O1 (stereo not drawn)
inactive: Potency (C33A) | Potency (CASKI) | Potency (Es-2) | Potency (HeLa) | Potency (Hek293T) | Potency (JEG-3) | Potency (OV90) | Potency (PA-1) | Potency (SKOV3) | Potency (Tov-21-G) | Potency (Tov112D)

Fc1ccc(N2CCN(CCC3OCCc4ccccc43)CC2)cc1 (stereo not drawn)
inactive: Potency (C33A) | Potency (CASKI) | Potency (Es-2) | Potency (HeLa) | Potency (Hek293T) | Potency (JEG-3) | Potency (OV90) | Potency (PA-1) | Potency (SKOV3) | Potency (Tov-21-G) | Potency (Tov112D)

C=CC(=O)N1CCN(C(=O)CNc2cc(-c3ccccc3Cl)c(Cl)cc2OC)CC1
inactive: Potency (C33A) | Potency (CASKI) | Potency (Es-2) | Potency (HeLa) | Potency (Hek293T) | Potency (JEG-3) | Potency (OV90) | Potency (PA-1) | Potency (SKOV3) | Potency (Tov-21-G) | Potency (Tov112D)

CC1(C)CCC2(C(=O)OC3OC(COC4OC(CO)C(O)C(O)C4O)C(O)C(O)C3O)CCC3(C)C(=CCC4C5(C)CCC(OC6OCC(O)C(O)C6O)C(C)(C)C5CCC43C)C2C1O (stereo not drawn)
inactive: activity change, negative = cytotoxicity (C33A) -1.3% [at 11.6 µM] | activity change, negative = cytotoxicity (CASKI) -6.34% [at 11.6 µM] | activity change, negative = cytotoxicity (Es-2) 5.34% [at 11.6 µM] | activity change, negative = cytotoxicity (HeLa) 20.6% [at 11.6 µM] | activity change, negative = cytotoxicity (Hek293T) -15.1% [at 11.6 µM] | activity change, negative = cytotoxicity (JEG-3) -7.3% [at 11.6 µM] | activity change, negative = cytotoxicity (OV90) -2.98% [at 11.6 µM] | activity change, negative = cytotoxicity (PA-1) -14.1% [at 11.6 µM] | activity change, negative = cytotoxicity (SKOV3) -2.57% [at 11.6 µM] | activity change, negative = cytotoxicity (Tov-21-G) 0.233% [at 11.6 µM] | activity change, negative = cytotoxicity (Tov112D) -9.09% [at 11.6 µM]

CC/C(C)=C/C(=O)OC1C(OC2(C)CCC3C(C4C(C)CCC42)C3(C)C)OC(C)C(O)C1O (stereo not drawn)
inactive: Potency (C33A) | Potency (CASKI) | Potency (Es-2) | Potency (HeLa) | Potency (Hek293T) | Potency (JEG-3) | Potency (OV90) | Potency (PA-1) | Potency (SKOV3) | Potency (Tov-21-G) | Potency (Tov112D)

CC(=O)O[C@@H]1C2=C(O)C(=O)[C@](C)(OC(C)=O)C(=O)C2=CO[C@@]12O[C@@H](C)CC[C@H]2OC(C)=O
inactive: Potency (C33A) | Potency (CASKI) | Potency (Es-2) | Potency (HeLa) | Potency (Hek293T) | Potency (JEG-3) | Potency (OV90) | Potency (PA-1) | Potency (SKOV3) | Potency (Tov-21-G) | Potency (Tov112D)

CC(C)NCCCn1c(Sc2cc3c(cc2I)OCO3)nc2c(N)ncnc21
active: Potency (C33A) 1.58 µM | Potency (CAOV3) 1.58 µM | Potency (OV90) 0.398 µM | Potency (SKOV3) 2 µM | Potency (Tov-21-G) 0.501 µM | Potency (Tov112D) 0.891 µM
inactive: Potency (HeLa)

CCC(CC)C(c1ccc(Nc2nc3ccccc3s2)cc1)n1cncn1 (stereo not drawn)
active: Potency (C33A) 25.1 µM | Potency (CAOV3) 28.2 µM | Potency (HeLa) 35.5 µM | Potency (JEG-3) 31.6 µM | Potency (OV90) 31.6 µM | Potency (PA-1) 22.4 µM | Potency (Tov112D) 22.4 µM

CC(=O)OC1CC2(C)C(CCC(C)C23Cc2c(O)cc(CO)c(C=O)c2O3)C(C)(C)C1O (stereo not drawn)
inactive: Potency (C33A) | Potency (CASKI) | Potency (Es-2) | Potency (HeLa) | Potency (Hek293T) | Potency (JEG-3) | Potency (OV90) | Potency (PA-1) | Potency (SKOV3) | Potency (Tov-21-G) | Potency (Tov112D)

CC(=O)OC1C(=O)C2C3OCC4=C3[C@@](C)(CC[C@@H]4O)CC[C@]2(C)[C@H]1C(C)C (stereo partly drawn)
inactive: Potency (C33A) | Potency (CASKI) | Potency (Es-2) | Potency (HeLa) | Potency (Hek293T) | Potency (JEG-3) | Potency (OV90) | Potency (PA-1) | Potency (SKOV3) | Potency (Tov-21-G) | Potency (Tov112D)

COC(=O)C1=COC(O[C@@H]2O[C@H](CO[C@@H]3O[C@H](COC(=O)/C=C\c4ccc(O)cc4)[C@@H](O)[C@H](O)[C@H]3O)[C@@H](O)[C@H](O)[C@H]2O)C2C(CO)=CCC12 (stereo partly drawn)
inactive: Potency (C33A) | Potency (CAOV3) | Potency (OV90)

CC(C)(Cc1nc(-c2ccc(O)cn2)no1)C(=O)NC1=C(C(=O)O)CCCC1
inactive: Potency (C33A) | Potency (CASKI) | Potency (Es-2) | Potency (HeLa) | Potency (Hek293T) | Potency (JEG-3) | Potency (OV90) | Potency (PA-1) | Potency (SKOV3) | Potency (Tov-21-G) | Potency (Tov112D)
